Reference: PubChem BioAssay (Tox21)
Unmarked numbers belong to inactive results. Inconclusive results are not listed. Where a call stands in place of a potency, no number is given. The source made the active and inactive calls. Unless noted, calls follow the shape of the dose curve; as a rule, active = well fitted curve in the direction sought with a large enough effect in the repeat runs; inconclusive = weak or mixed curves; inactive = no such curve, though single readings can be large; an effect the other way counts as inactive or inconclusive.

Key:
[1] = qHTS assay to identify small molecule agonists of the sonic hedgehog signaling (Shh) pathway (AID 1259368; calls by dose curve;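 also: NIH/3T3-derived 3T3Gli1-Luc cells carrying a stable Gli1-driven firefly luciferase reporter; series mostly up to about 92 µM; nearly all actives have a fitted effect of over 15% in size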)
Outline: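 Luminescent signal was taken as a measure of Gli1-controlled luciferase expression in stably transfected NIH/3T3-derived cells that had been treated for 24 hr with compounds delivered in DMSO.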

[2] = qHTS assay to identify small molecule agonists of the androgen receptor (AR) signaling pathway in the presence of an antagonist - cell viability counter screen (AID 1259379); also: nearly all actives have a fitted effect of over 25% in size; also: potency is read from the fitted curve at half-maximal effect
Outline: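 In MDA-kb2 cells (human breast carcinoma, MMTV-luciferase), compounds at 15 concentrations plus 3.0uM nilutamide; 16 hr, 37C, 0% CO2; CellTiter-Fluor fluorescence read for viability.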

[3] = qHTS assay to identify small molecule agonists of the estrogen receptor beta (ER-beta) signaling pathway - cell viability counter screen (AID 1259380); also: nearly all actives have a fitted effect of over 30% in size; also: potency is read from the fitted curve at half-maximal effect
Outline: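 Viability of ER-beta-UAS-bla HEK293T cells was determined by CellTiter-Glo luminescence following 16 hr treatment with test compounds at 37C.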

[4] = qHTS assay to identify small molecule antagonists of the estrogen receptor beta (ER-beta) signaling pathway - cell viability counter screen (AID 1259382); also: series mostly up to about 92 µM; nearly all actives have a fitted effect of over 55% in size
Outline: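 Tox21 10K library tested in qHTS format on ER-beta-bla HEK293T cells stimulated with 1nM E2; 16 hr treatment at 37C. Same-well CellTiter-Glo luminescence served as the cell viability measure.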

[5] = qHTS assay to identify small molecule agonists or antagonists of the thyroid stimulating hormone receptor (TSHR) signaling pathway - wild type cell line counter screen (AID 1259384; calls by dose curve)
Outline: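 Wild-type HEK293 cells were plated 18 h at 37 C/5% CO2, pin-dosed with compound plus Ro20-1724 medium, held 30 min at room temperature, then given cAMP-d2 and anti-cAMP-cryptate; fluorescence was read after 1 h. Fifteen concentrations, triplicate.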

[6] = target: Thyrotropin receptor (Homo sapiens) (UniProt P16473); assay: qHTS assay to identify small molecule antagonists of the thyroid stimulating hormone receptor (TSHR) signaling pathway (AID 1259385; calls by dose curve; also: nearly all actives have a fitted effect of over 20% in size)
Outline: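 TSHR-HEK293 cells were plated and held 18 h at 37C/5% CO2, then given compound plus Ro20-1724 and stimulated with TSH at 1.5 ng/mL final. After 30 min at room temperature, cAMP was detected with cAMP-d2/anti-cAMP-cryptate (1 h) by fluorescence.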

[7] = qHTS assay to identify small molecule agonists of the estrogen receptor alpha (ER-alpha) signaling pathway in the presence of an antagonist - cell viability counter screen (AID 1259386);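 also: series mostly up to about 92 µM; cells exposed to compounds for 22 h at 37 °C before the viability read; nearly all actives have a fitted effect of over 30% in size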
Outline: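 Fluorescent CellTiter-Fluor viability signal from VM7Luc4E2 cells, with the reagent added during the final hour of a 22hr compound exposure at 37C in the presence of 10.0nM ICI-182,780.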

[8] = target: Progesterone receptor (Homo sapiens) (UniProt P06401); assay: qHTS assay to identify small molecule agonists of the progesterone receptor (PR) signaling pathway (AID 1346784; calls by dose curve; also: nearly all actives have a fitted effect of over 30% in size; also: potency is read from the fitted curve at half-maximal effect)
Outline: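 HEK 293T PR-UAS-bla reporter cells, 2% charcoal-stripped FBS; 6 hr settle at 37C/5% CO2, compound (DMSO) 16 hr, LiveBLAzer B/G FRET substrate 2 hr RT, fluorescence intensity read.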

[9] = qHTS assay to identify small molecule agonists of the progesterone receptor (PR) signaling pathway - cell viability counter screen (AID 1346799; calls by dose curve; also: nearly all actives have a fitted effect of over 45% in size)
Outline: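 HEK293T PR-UAS-bla, 3,000 cells/well, 2% charcoal-stripped FBS; 6 h settle, compound 16 h at 37C/5% CO2; LiveBLAzer 2 h RT, then CellTiter-Glo 30 min RT, luminescence read.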

[10] = qHTS assay to identify small molecule antagonists of the TGF-beta/Smad signaling pathway - cell viability counter screen (AID 1346824); also: nearly all actives have a fitted effect of over 50% in size
Outline: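 SBE-bla HEK 293T cells were plated overnight at 37 C, then given compounds in DMSO plus TGF-beta1 (added as 0.25 ng/mL solution) for 5 hr. After the bla read, CellTiter-Glo was added to the same wells and luminescence read after 30 min at room temperature.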

[11] = qHTS assay to identify small molecule agonists of the TGF-beta/Smad signaling pathway - cell viability counter screen (AID 1346829); also: top concentration of the series differs between compounds; nearly all actives have a fitted effect of over 45% in size
Outline: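 Same-well cytotoxicity: CellTiter-Glo added after the 2 hr room-temperature beta-lactamase substrate step, luminescence measured 30 min later; cells had 5 hr of compound at 37 C.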

[12] = qHTS assay to identify small molecule agonists of the TGF-beta/Smad signaling pathway (AID 1346859; active = well fitted activation curve with a large enough effect in the signal ratio in the repeat runs, not every such curve was filed as active; the % refers to the signal ratio; also: series mostly up to about 77 µM)
Outline: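 Read-out: fluorescence at 460 and 530 nm (405 nm excitation) after a 2 hr room-temperature incubation with beta-lactamase FRET substrate. SBE-bla HEK 293T cells had been treated with test compounds for 5 hr at 37 C.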

[13] = target: Androgen receptor (Homo sapiens) (UniProt P10275); assay: qHTS assay to identify small molecule agonists of the androgen receptor (AR) signaling pathway in the presence of an antagonist (AID 1259381; calls by dose curve; also: nearly all actives have a fitted effect of over 15% in size)
Outline: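 Here, 15-concentration compound series were pin-transferred onto MDA-kb2 MMTV-luciferase cells already dosed with nilutamide (3.0uM final). After 16hr at 37C, ONE-Glo was added and luminescence read 30min later at room temperature.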

[14] = target: Estrogen receptor (Homo sapiens) (UniProt P03372); assay: qHTS assay to identify small molecule agonists of the estrogen receptor alpha (ER-alpha) signaling pathway in the presence of an antagonist (AID 1259383; calls by dose curve; also: top concentration of the series differs between compounds; nearly all actives have a fitted effect of over 15% in size)
Outline: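 In VM7Luc4E2 cells, 4,000 per well, compounds at 15 concentrations were co-incubated 22hr at 37C with 10.0nM final ICI-182,780. Luminescence from the stably transfected 4×ERE-luciferase reporter was recorded 30min after ONE-Glo addition.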

[15] = qHTS assay to identify small molecule antagonists of the progesterone receptor (PR) signaling pathway - cell viability counter screen (AID 1346798); also: series mostly up to about 92 µM; nearly all actives have a fitted effect of over 50% in size
Outline: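 Luminescence readout (CellTiter-Glo, 30 min, RT) of viability in PR-UAS-bla HEK293T cells exposed to compound and R5020 agonist for 16 hr at 37C, 5% CO2; run in the same wells as the beta-lactamase reporter read.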

[16] = target: Estrogen receptor beta (Homo sapiens) (UniProt Q92731); assay: qHTS assay to identify small molecule agonists of the estrogen receptor beta (ER-beta) signaling pathway (AID 1259377; active = well fitted activation curve with a large enough effect in the signal ratio in the repeat runs, not every such curve was filed as active; the % refers to the signal ratio)
Outline: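 Beta-lactamase reporter readout: fluorescence of LiveBLAzer B/G FRET substrate after 2 h at room temperature, following 16 h compound treatment of ER-beta-UAS-bla HEK293T cells at 37C in 2% charcoal-stripped FBS medium.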

[17] = target: Thyrotropin-releasing hormone receptor (Homo sapiens) (UniProt P34981); assay: qHTS assay to identify small molecule antagonists of the thyrotropin-releasing hormone receptor (TRHR) signaling pathway (AID 1346877; active = well fitted inhibition curve with a large enough effect in the repeat runs, not every such curve was filed as active; also: series mostly up to about 51 µM)
Outline: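 In this cell-based calcium flux format, HEK293 cells expressing TRHR received test compound for 5 min before the agonist TRH (1 nM final). Dye loading lasted 2 h at 37 °C.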

[18] = target: Progesterone receptor (Homo sapiens) (UniProt P06401); assay: qHTS assay to identify small molecule antagonists of the progesterone receptor (PR) signaling pathway (AID 1346795; active = well fitted inhibition curve with a large enough effect in the signal ratio in the repeat runs, not every such curve was filed as active; the % refers to the signal ratio; also: potency is read from the fitted curve at half-maximal effect)
Outline: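 Beta-lactamase reporter, HEK293T PR-UAS-bla line; 2% charcoal-stripped FBS; 6 hr pre-incubation, 37C/5% CO2. Compound + R5020 1 nM final, 16 hr. LiveBLAzer B/G FRET substrate, 2 hr RT; fluorescence intensity read.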

[19] = qHTS assay to identify small molecule antagonists of the sonic hedgehog signaling (Shh) pathway (AID 1259369; calls by dose curve; also: nearly all actives have a fitted effect of over 45% in size)
Outline: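 Screening used 3T3Gli1-Luc cells at 2,000 per well, compounds delivered in DMSO, and conditioned medium as agonist stimulus; plates incubated 24hr at 37 C and 5% CO2 before a 30min luciferase step.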

[20] = target: Estrogen receptor beta (Homo sapiens) (UniProt Q92731); assay: qHTS assay to identify small molecule antagonists of the estrogen receptor beta (ER-beta) signaling pathway (AID 1259378; active = well fitted inhibition curve with a large enough effect in the signal ratio in the repeat runs, not every such curve was filed as active; the % refers to the signal ratio)
Outline: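 ER-beta-UAS-bla HEK293T (GripTite) cells in 2% charcoal-stripped FBS medium were preincubated 6 hr at 37C, dosed with compound, then stimulated with 1 nM E2 (final) for 16 hr; beta-lactamase reporter read by B/G FRET fluorescence after 2 hr substrate loading.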

Chain of Estrogen receptor (Homo sapiens) (P03372 whole entry, looked up): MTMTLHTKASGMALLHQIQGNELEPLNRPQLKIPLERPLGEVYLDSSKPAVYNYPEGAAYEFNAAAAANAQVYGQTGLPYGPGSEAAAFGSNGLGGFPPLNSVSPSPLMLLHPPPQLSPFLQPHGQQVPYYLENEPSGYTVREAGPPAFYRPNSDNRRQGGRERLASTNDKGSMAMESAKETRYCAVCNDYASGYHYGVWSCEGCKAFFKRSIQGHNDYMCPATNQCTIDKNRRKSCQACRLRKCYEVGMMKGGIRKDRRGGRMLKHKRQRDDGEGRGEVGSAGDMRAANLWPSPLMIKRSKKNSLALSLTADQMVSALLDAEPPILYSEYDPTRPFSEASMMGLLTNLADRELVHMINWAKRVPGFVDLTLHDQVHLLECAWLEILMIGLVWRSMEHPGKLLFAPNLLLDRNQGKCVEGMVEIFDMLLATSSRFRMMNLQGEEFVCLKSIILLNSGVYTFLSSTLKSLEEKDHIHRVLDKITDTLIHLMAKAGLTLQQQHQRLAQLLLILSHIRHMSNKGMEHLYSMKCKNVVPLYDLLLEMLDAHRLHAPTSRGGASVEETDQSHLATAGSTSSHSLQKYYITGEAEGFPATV
Chain of Thyrotropin receptor (Homo sapiens) (P16473 whole entry, looked up): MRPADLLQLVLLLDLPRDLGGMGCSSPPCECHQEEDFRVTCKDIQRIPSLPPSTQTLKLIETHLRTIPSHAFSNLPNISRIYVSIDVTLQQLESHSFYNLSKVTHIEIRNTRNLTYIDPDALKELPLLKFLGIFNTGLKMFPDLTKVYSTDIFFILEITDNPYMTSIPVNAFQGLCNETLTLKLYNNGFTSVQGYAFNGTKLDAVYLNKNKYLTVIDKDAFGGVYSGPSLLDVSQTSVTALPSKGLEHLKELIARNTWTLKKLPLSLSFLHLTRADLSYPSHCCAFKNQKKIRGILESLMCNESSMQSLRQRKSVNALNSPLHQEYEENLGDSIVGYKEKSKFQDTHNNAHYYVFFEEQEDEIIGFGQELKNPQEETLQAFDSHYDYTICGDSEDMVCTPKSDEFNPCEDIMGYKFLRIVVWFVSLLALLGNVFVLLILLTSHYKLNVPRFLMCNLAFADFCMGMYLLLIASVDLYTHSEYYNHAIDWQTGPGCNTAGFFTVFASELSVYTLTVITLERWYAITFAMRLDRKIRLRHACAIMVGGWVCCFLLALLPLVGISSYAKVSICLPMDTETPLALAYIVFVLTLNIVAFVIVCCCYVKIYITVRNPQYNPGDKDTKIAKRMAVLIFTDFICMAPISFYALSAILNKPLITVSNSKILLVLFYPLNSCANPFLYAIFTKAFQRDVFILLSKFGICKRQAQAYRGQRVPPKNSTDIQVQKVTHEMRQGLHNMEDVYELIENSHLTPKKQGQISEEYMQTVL
Chain of Estrogen receptor beta (Homo sapiens) (Q92731 whole entry, looked up): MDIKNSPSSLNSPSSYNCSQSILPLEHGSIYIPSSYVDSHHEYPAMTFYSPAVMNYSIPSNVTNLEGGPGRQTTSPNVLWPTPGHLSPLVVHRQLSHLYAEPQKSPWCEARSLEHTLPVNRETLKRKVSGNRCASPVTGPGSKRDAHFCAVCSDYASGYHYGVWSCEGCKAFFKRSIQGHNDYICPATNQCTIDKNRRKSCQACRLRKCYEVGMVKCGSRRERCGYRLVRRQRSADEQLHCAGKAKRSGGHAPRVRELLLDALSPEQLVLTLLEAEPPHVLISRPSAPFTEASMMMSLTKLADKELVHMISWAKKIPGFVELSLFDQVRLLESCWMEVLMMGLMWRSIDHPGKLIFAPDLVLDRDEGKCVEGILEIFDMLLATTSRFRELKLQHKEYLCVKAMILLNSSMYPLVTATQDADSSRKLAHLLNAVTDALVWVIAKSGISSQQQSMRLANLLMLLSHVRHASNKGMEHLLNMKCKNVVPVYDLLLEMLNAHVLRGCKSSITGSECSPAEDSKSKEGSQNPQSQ
Chain of Progesterone receptor (Homo sapiens) (P06401 whole entry, looked up): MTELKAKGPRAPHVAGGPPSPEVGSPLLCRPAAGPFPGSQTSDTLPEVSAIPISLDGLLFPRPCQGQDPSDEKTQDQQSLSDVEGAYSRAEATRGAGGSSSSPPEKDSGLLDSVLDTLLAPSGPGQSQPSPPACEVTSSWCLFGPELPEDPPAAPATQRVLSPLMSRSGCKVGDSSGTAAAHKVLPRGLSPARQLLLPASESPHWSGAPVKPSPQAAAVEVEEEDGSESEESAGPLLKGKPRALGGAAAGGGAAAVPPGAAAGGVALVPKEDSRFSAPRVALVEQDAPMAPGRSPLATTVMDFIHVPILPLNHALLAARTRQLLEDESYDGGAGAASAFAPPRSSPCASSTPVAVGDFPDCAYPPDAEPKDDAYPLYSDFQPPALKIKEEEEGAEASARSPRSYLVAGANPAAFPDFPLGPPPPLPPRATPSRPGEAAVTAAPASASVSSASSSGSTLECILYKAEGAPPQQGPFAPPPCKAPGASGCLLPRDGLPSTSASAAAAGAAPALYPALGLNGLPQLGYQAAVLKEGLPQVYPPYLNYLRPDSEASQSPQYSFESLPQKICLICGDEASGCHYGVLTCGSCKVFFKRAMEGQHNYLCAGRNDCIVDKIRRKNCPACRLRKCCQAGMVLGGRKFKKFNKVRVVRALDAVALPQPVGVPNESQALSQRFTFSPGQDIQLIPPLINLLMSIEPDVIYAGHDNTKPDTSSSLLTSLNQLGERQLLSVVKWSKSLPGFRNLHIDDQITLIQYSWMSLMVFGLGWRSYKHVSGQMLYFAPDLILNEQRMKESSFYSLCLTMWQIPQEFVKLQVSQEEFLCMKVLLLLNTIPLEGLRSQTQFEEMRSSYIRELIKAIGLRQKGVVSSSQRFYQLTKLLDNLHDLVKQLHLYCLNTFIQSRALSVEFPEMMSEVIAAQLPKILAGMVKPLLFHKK
Chain of Thyrotropin-releasing hormone receptor (Homo sapiens) (P34981 whole entry, looked up): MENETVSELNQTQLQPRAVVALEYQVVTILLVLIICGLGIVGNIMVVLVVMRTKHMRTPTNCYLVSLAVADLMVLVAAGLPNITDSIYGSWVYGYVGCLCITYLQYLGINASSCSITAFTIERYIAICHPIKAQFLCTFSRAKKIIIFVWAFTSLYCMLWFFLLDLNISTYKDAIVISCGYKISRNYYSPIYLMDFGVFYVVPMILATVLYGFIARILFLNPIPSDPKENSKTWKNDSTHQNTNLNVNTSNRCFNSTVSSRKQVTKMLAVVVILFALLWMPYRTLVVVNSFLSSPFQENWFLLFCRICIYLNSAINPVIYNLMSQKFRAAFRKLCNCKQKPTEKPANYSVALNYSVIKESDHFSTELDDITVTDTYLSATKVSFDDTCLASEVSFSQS
Chain of Androgen receptor (Homo sapiens) (P10275 whole entry, looked up): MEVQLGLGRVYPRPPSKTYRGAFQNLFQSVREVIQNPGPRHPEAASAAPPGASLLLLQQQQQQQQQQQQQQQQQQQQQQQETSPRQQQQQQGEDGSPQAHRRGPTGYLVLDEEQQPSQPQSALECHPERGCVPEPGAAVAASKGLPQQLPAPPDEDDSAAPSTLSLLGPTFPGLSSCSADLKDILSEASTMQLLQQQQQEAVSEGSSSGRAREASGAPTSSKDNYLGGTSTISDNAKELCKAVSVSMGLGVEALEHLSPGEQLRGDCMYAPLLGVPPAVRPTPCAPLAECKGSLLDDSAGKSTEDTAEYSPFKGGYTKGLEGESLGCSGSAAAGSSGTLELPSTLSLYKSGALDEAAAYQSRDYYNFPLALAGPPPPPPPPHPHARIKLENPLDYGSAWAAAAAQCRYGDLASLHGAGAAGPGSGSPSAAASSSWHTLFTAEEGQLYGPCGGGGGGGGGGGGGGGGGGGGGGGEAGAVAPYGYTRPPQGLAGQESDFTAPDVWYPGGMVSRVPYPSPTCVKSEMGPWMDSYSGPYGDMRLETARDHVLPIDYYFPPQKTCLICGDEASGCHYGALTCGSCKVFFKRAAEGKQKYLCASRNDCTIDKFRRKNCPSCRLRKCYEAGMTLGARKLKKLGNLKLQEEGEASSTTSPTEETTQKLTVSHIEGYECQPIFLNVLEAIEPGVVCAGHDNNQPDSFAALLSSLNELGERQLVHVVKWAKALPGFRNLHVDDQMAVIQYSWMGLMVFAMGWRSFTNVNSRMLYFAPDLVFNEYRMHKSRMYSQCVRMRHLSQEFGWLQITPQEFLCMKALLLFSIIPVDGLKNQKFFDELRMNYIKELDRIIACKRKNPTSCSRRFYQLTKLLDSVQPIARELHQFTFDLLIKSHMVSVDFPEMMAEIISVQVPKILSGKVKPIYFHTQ

| SMILES | Potency [1] | Potency [2] | Potency [3] | Potency [4] | outcome [5] | Potency [6] | outcome [7] | Potency [8] | Potency [9] | outcome [10] | outcome [11] | outcome [12] | Potency [13] | Potency [14] | Potency [15] | outcome [16] | outcome [17] | Potency [18] | Potency [19] | Potency [20] |
| --- | --- | --- | --- | --- | --- | --- | --- | --- | --- | --- | --- | --- | --- | --- | --- | --- | --- | --- | --- | --- |
| C#CC(O)CCCCC (stereo not given) | inactive | inactive | inactive | inactive | inactive | inactive | inactive | 27.5 µM (active) | inactive | inactive | inactive | inactive |  |  |  |  |  |  |  |  |
| CCN1CCCC1CNC(=O)c1cc(S(N)(=O)=O)ccc1OC (stereo not given) | inactive | inactive |  |  | inactive | inactive |  | inactive |  | inactive | inactive | inactive | inactive |  |  |  |  |  |  |  |
| CC(=O)c1ccc(C)cc1 | inactive | inactive | inactive | inactive | inactive | inactive | inactive | inactive | inactive | inactive | inactive | inactive |  | inactive | inactive |  |  |  |  |  |
| CC(C)(O)C(=O)c1ccc(OCCO)cc1 | inactive | inactive | inactive | inactive |  |  | inactive | inactive | inactive | inactive | inactive | inactive |  | inactive | inactive | inactive | inactive |  |  |  |
| O=[N+]([O-])c1ccc(CCO)cc1 | inactive | inactive | inactive | inactive |  | inactive | inactive | inactive | inactive | inactive | inactive | inactive |  | inactive | inactive |  |  | inactive |  |  |
| CCCCCCCCCCCCCCCCCC(=O)OCCCCCCCCCCCCCC(C)C | inactive | inactive | inactive | inactive | inactive | inactive | inactive | inactive | inactive | inactive |  | inactive |  | inactive | inactive |  | inactive | inactive |  |  |
| CCCCC=O | inactive | inactive | inactive | inactive | inactive | inactive | inactive | inactive |  | inactive | inactive | inactive |  |  | inactive |  | inactive | inactive |  |  |
| CC(C)[N+](C)(C)CC(O)COc1cccc2ccccc12 (stereo not given) |  | inactive | inactive | inactive | inactive | inactive | inactive | inactive |  | inactive | inactive | inactive |  | inactive |  | inactive | inactive |  | inactive | inactive |
| CCO[Si](CCCN=C=O)(OCC)OCC | inactive | inactive | inactive |  | inactive | inactive | inactive | inactive | inactive | inactive | inactive | inactive |  | inactive | inactive |  | inactive | inactive |  |  |
| Cc1ccc(N)cc1[N+](=O)[O-] | inactive | inactive | inactive | inactive | inactive | inactive | inactive | inactive | inactive | inactive | inactive | inactive | inactive |  | inactive |  | inactive |  |  |  |
| CCCc1ccc(N)cc1 |  | inactive | inactive | inactive | inactive | inactive |  | inactive | inactive | inactive | inactive | inactive |  | inactive | inactive | inactive | inactive | inactive | inactive | inactive |
| NS(=O)(=O)c1cc2c(cc1Cl)NC(CSCc1ccccc1)=NS2(=O)=O | inactive | inactive | inactive | inactive | inactive | inactive | inactive | inactive | inactive | inactive | inactive | inactive |  | inactive | inactive |  | inactive | inactive |  |  |
| O=C(O)Cc1cc(I)c(Oc2cc(I)c(O)c(I)c2)c(I)c1 | inactive | inactive |  |  |  |  | inactive |  |  | inactive |  | inactive |  | inactive | inactive | inactive |  | 18.9 µM (active) |  |  |
| C=CC(=O)N1CCOCC1 | inactive | inactive | inactive | inactive | inactive | inactive |  | inactive | inactive | inactive | inactive | inactive |  |  |  |  |  | inactive |  |  |
| CN(C)N=Nc1ccccc1 | inactive | inactive | inactive | inactive | inactive | inactive |  | inactive |  | inactive | inactive | inactive |  |  | inactive | inactive | inactive | inactive |  |  |
| CN(C)CCOC(c1ccc(Cl)cc1)c1ccccn1 (stereo not given) | inactive | inactive | inactive | inactive | inactive | inactive | inactive | inactive | inactive |  | inactive | inactive |  | inactive | inactive |  | inactive | inactive |  |  |
| C=C(C)[C@@H]1CCC2=CC(=O)C[C@@H](C)[C@]2(C)C1 | inactive | inactive | inactive | inactive | inactive | inactive | inactive | inactive | inactive | inactive | inactive | inactive |  | inactive |  |  |  |  |  | inactive |
| CN(C)C(=O)C(CCN1CCC(O)(c2ccc(Cl)cc2)CC1)(c1ccccc1)c1ccccc1 | inactive | 29.8 µM (active) | 26.6 µM (active) |  |  |  |  | inactive | inactive | inactive | inactive |  |  | inactive | inactive | inactive | inactive |  |  |  |
